The source of these data is PubChem BioAssay (NCATS).

Test [1] has as its target Rap guanine nucleotide exchange factor 3 (Homo sapiens) (UniProt O95398). Description: Confirmatory qHTS for antagonist of cAMP-regulated guanine nucleotide exchange factor 3 (EPAC1) (AID 1645880). Further: nearly all actives have a fitted effect of over 55% in size. Further: potency means the concentration at half of the fitted maximal effect. The essentials: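 Nucleotide exchange uses 100 nM EPAC1, 250 nM RAP1B-BODIPY-GDP and 50 uM GDP, with compounds in a concentration-titration series. After 5 min at room temperature, fluorescence (480 nm ex/540 nm em) is read every 5 min for 30 min. Data are normalized to control ATA and DMSO.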

The target is the same in test [2]. Description: Confirmatory qHTS for agonist of cAMP-regulated guanine nucleotide exchange factor 3 (EPAC1) (AID 1645881).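 Further: EPAC1 catalysed release of BODIPY-GDP from Rap1B seen as fluorescence loss; 100% = effect of cAMP agonist control; nearly all actives have a fitted effect of over 75% in size.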
Test [3] deals with Rap guanine nucleotide exchange factor 4 (Homo sapiens) (UniProt Q8WZA2). Description: Confirmatory qHTS for agonist of cAMP-regulated guanine nucleotide exchange factor 4 (EPAC2) (AID 1645884).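 Further: nucleotide exchange releases bodipy-GDP from Rap1 and this lowers its fluorescence; on the % scale 0 is the no-effect control and ±100 the full control effect; nearly all actives have a fitted effect of over 65% in size.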
Sequence of Rap guanine nucleotide exchange factor 4 (Homo sapiens) (Q8WZA2 whole entry, looked up): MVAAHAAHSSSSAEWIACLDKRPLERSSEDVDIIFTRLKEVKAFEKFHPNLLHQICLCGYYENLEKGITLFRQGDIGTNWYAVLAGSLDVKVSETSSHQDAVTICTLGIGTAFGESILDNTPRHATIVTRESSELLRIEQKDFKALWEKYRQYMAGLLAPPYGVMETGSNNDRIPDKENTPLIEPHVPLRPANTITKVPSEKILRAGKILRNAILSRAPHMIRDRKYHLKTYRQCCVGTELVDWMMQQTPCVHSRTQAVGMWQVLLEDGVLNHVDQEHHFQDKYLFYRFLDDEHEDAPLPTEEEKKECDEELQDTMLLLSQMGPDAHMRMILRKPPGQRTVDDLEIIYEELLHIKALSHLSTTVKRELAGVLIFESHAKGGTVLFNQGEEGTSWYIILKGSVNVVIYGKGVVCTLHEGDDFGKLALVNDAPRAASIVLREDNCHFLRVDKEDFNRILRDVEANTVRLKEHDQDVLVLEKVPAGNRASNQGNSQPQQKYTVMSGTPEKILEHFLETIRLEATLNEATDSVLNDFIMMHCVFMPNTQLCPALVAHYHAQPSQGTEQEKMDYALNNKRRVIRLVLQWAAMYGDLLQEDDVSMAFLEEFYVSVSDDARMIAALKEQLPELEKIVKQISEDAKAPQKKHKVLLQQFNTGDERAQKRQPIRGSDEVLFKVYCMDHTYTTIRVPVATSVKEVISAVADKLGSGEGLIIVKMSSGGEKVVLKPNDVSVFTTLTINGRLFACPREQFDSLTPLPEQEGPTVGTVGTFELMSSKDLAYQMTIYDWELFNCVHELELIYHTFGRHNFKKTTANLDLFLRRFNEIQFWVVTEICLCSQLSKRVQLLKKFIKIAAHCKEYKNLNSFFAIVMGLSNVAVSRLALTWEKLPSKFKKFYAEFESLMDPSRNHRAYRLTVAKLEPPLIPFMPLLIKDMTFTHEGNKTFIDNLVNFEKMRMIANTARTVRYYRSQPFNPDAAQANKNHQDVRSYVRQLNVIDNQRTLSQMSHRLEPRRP

Inconclusive results are not listed. A number with no mark means an inactive call. Active and inactive are the calls of the source. The call rests on the fitted dose curve; in most records, active means well fitted curve in the direction sought with a large enough effect; inconclusive means small, poorly fitted or top-dose-only effect, or another doubt; inactive means no such curve, though single readings can be large; an effect the other way counts as inactive or inconclusive.

Sequence of Rap guanine nucleotide exchange factor 3 (Homo sapiens) (O95398 whole entry, looked up): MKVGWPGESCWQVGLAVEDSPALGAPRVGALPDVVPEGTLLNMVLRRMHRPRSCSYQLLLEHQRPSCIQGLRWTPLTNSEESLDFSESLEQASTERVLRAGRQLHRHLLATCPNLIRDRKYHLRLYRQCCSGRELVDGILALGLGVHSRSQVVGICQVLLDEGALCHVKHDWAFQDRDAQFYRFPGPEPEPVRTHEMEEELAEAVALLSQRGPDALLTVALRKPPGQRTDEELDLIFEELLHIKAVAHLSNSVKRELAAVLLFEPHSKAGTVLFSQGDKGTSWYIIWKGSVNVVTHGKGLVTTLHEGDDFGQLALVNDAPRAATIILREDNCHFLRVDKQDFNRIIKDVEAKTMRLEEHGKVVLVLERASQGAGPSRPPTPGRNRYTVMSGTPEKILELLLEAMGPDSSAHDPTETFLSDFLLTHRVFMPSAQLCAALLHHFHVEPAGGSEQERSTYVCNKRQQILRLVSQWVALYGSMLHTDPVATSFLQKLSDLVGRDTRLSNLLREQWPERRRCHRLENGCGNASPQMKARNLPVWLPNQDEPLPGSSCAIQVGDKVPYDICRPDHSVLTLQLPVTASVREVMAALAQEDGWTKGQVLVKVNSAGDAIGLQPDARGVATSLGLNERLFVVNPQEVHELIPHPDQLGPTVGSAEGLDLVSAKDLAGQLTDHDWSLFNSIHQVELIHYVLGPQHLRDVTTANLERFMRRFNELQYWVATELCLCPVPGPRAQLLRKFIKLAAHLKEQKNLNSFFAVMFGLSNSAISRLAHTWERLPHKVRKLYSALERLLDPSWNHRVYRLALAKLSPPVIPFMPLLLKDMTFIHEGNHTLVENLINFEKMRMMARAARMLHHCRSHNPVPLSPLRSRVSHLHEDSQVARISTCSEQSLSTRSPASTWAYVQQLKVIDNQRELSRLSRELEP

As to `Cc1cnc2ccccc2c1/C=C/c1ccc(N(C)C)cc1`, the Potency result in test [1], in test [2] and in test [3] was “inactive” each time.
For the compound `O=C1CCN(Cc2ccccc2)CCN1[C@H](COc1ccccc1)Cc1ccccc1`, the Potency entry in test [1] and in test [2] was “inactive” throughout.
For `C[C@@H]1CCC(=O)N(CC[C@H](Oc2ccccc2)c2ccccc2)CC1`, the Potency result in test [1], in test [2] and in test [3] was “inactive” throughout.
For the compound `CN(C)c1ccc(/C=C/c2c(Cl)cnc3ccccc23)cc1`, the Potency result in test [1] and in test [2] was “inactive” in each case.
Consider `Cc1cc(/C=C/c2ccnc3ccccc23)ccc1N(C)C`, for which the Potency result in test [1], in test [2] and in test [3] was “inactive” throughout.
For `CCCCOC(=O)Nc1ccc(S(=O)(=O)Nc2nccs2)cc1`, the Potency result in test [1], in test [2] and in test [3] was “inactive” throughout.
Regarding `COc1ccc(C(=O)c2ccc(Br)cc2)c2ccccc12`, the Potency entry in test [1], in test [2] and in test [3] was “inactive” each time.
As for `CCOC(=O)C1CCCN(C(=O)c2cnn(-c3nccc(-c4cc(C)sc4C)n3)c2C)C1` (stereo not drawn), the Potency entry in test [1], in test [2] and in test [3] was “inactive” throughout.
As to `COc1cc(OC)c2c(-c3ccccc3)cc(=O)oc2c1`, the Potency result in test [1] and in test [2] was “inactive” each time. Besides, the activation in test [3] is 5.59% [at 17.1 µM, percent relative to cAMP agonist control].
As to `C=CCOc1ccc(Br)cc1/C=C1/SC(=Nc2ccc(C(=O)O)cc2)NC1=O`, the Potency in test [1] was 30.1 µM (active). For the same compound, the Potency result in test [2] and in test [3] was “inactive” each time.
Regarding `Cn1cc(/C=C/c2ccc3ccccc3n2)c2ccccc21`, the Potency entry in test [1], in test [2] and in test [3] was “inactive” throughout.
`CC(=O)C(C(c1ccccc1)c1c[nH]c2ccccc12)[N+](=O)[O-]` (stereo not drawn): the Potency entry in test [1] and in test [2] was “inactive” each time.
Take `CCOC(=O)c1ccc(N(C(=O)c2ccccc2)c2ccccc2)cc1`: the Potency result in test [1] and in test [2] was “inactive” throughout.
Take `COc1ccc(C(=O)c2ccc(OC)cc2OC)cc1`: the Potency entry in test [1] and in test [2] was “inactive” in each case.
Regarding `Cc1ccc2c(/C=C/c3c[nH]c4ccccc34)ccnc2c1C`, the Potency entry in test [1], in test [2] and in test [3] was “inactive” each time.
For the compound `COc1cc(-c2noc(C)c2-c2ccc3[nH]ccc3c2)cc(OC)c1OC`, the Potency entry in test [1], in test [2] and in test [3] was “inactive” each time.
